Source: PubChem BioAssay AID1159580 (chemical genetic matrix, 2015)
Where “and” joins values, the source holds several entries; their conditions need not be identical. Equal entries are not always repeated. Hit rate of the full screen: of about 5,500 compounds, about 2,000 (36%) were called active. Inconclusive results (about 18%) are left out. No stated cut-off is given here; in the data, active means normalized growth mostly below about 0.91 (no sharp cut-off); inconclusive means no clear call, values can overlap the other calls; inactive means mostly above about 0.92. The list shows a part of the results.

Assay: chemical genetic growth profiling, strain panel (AID 1159580);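 further: tested at 20 µM; growth read once vehicle control cultures reached saturation at 30 °C; 1 = growth at the plate median or of vehicle wells; lower values mean less growth of the strain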
Settings: S. cerevisiae deletion strains, growth OD

Measured: normalized growth

Cc1cc(=O)oc2c(O)c(O)ccc12
inactive: locus YAL021C, strain ccr4, hits give low values 0.981 | locus YAL026C, strain drs2, hits give low values 0.967 | locus YAL030W, strain snc1, hits give low values 0.964 | locus YBL061C, strain skt5, hits give low values 0.966 | locus YBR009C, strain hhf1, hits give low values 0.966 | locus YBR021W, strain FUR4, hits give low values 0.975 | locus YBR023C, strain chs3, hits give low values 0.975 | locus YBR171W, strain sec66, hits give low values 0.975 | locus YBR229C, strain ROT2, hits give low values 1 | locus YBR231C, strain swc5, hits give low values 0.978 | locus YBR279W, strain paf1, hits give low values 0.973 | locus YCL011C, strain gbp2, hits give low values 0.958 | locus YCL016C, strain dcc1, hits give low values 0.972 | locus YCL029C, strain bik1, hits give low values 0.999 | locus YCL061C, strain MRC1, hits give low values 0.992 | locus YCL069W, strain vba3, hits give low values 0.976 | locus YCR088W, strain abp1, hits give low values 0.965 | locus YDL005C, strain med2, hits give low values 0.958 | locus YDL035C, strain GPR1, hits give low values 1.01 | locus YDL040C, strain nat1, hits give low values 0.98 | locus YDL074C, strain BRE1, hits give low values 0.993 | locus YDL101C, strain DUN1, hits give low values 1.01 | locus YDL134C, strain PPH21, hits give low values 1.02 | locus YDL185W, strain tfp1, hits give low values 1 | locus YDL192W, strain arf1, hits give low values 1 | locus YDR001C, strain nth1, hits give low values 0.968 | locus YDR069C, strain doa4, hits give low values 0.963 | locus YDR101C, strain arx1, hits give low values 1.02 | locus YDR137W, strain rgp1, hits give low values 0.94 | locus YDR150W, strain NUM1, hits give low values 1.01 | locus YDR159W, strain sac3, hits give low values 0.967 | locus YDR162C, strain NBP2, hits give low values 1.02 | locus YDR195W, strain ref2 0.913 | locus YDR297W, strain sur2, hits give low values 0.979 | locus YDR318W, strain mcm21, hits give low values 0.993 | locus YDR334W, strain swr1, hits give low values 0.968 | locus YDR335W, strain msn5, hits give low values 0.981 | locus YDR388W, hits give low values 0.994 | locus YDR392W, strain spt3, hits give low values 0.973 | locus YDR502C, strain sam2, hits give low values 1 | locus YEL003W, strain gim4, hits give low values 0.976 | locus YEL037C, strain rad23, hits give low values 0.934 | locus YEL061C, strain CIN8 (second series), hits give low values 0.952 | locus YEL061C, strain CIN8, hits give low values 1 | locus YER015W, strain faa2, hits give low values 1 | locus YER016W, strain bim1, hits give low values 0.986 | locus YER110C, hits give low values 0.993 | locus YER111C, strain swi4, hits give low values 0.957 | locus YER155C, strain BEM2 (second series), hits give low values 0.987 | locus YER155C, strain BEM2, hits give low values 1.01 | locus YER167W, strain BCK2, hits give low values 1.01 | locus YFR010W, strain ubp6, hits give low values 0.947 | locus YGL078C, strain dbp3, hits give low values 1 | locus YGL086W, strain mad1, hits give low values 0.991 | locus YGL167C, strain pmr1, hits give low values 0.943 | locus YGL173C, strain kem1, hits give low values 0.987 | locus YGL227W, strain vid30, hits give low values 0.962 | locus YGL240W, strain doc1, hits give low values 0.979 | locus YGL248W, strain PDE1, hits give low values 1.01 | locus YGL253W, strain hxk2, hits give low values 0.974 | locus YGR135W, strain pre9, hits give low values 0.988 | locus YGR229C, strain SMI1, hits give low values 1 | locus YGR252W, strain gcn5, hits give low values 0.977 | locus YHR013C, strain ard1, hits give low values 0.942 | locus YHR027C, strain rpn1, hits give low values 0.973 | locus YHR030C, strain SLT2, hits give low values 1 and 0.999 | locus YHR079C, strain IRE1 (second series), hits give low values 1 | locus YHR079C, strain IRE1, hits give low values 0.983 | locus YHR094C, strain hxt1, hits give low values 1.02 | locus YHR129C, strain ARP1, hits give low values 1 | locus YHR142W, strain chs7, hits give low values 0.973 | locus YHR200W, strain rpn10, hits give low values 1.02 | locus YIL066C, strain RNR3, hits give low values 1.02 | locus YIL073C, strain SPO22, hits give low values 1.03 | locus YIL125W, strain kgd1, hits give low values 0.975 | locus YIR030C, strain dcg1, hits give low values 1 | locus YJL092W, strain hpr5, hits give low values 0.978 | locus YJL095W, strain BCK1 (second series), hits give low values 0.988 | locus YJL095W, strain BCK1, hits give low values 0.98 and 0.997 | locus YJL115W, strain asf1, hits give low values 0.975 | locus YJL129C, strain trk1, hits give low values 0.972 | locus YJL134W, strain LCB3, hits give low values 1.01 | locus YJL154C, strain vps35, hits give low values 0.976 | locus YJL164C, strain tpk1, hits give low values 0.985 | locus YJL166W, strain qcr8, hits give low values 1 | locus YJL168C, strain set2, hits give low values 0.993 | locus YJL187C, strain SWE1 (second series), hits give low values 1 | locus YJL187C, strain SWE1, hits give low values 0.976
